# Source: PubChem
# MBD2 DNA inh: inhibitors of MBD2 binding to methylated DNA, primary screen, biochemical, TR-FRET, DNA-binding domain, human; Methyl-CpG-binding domain protein 2 (Homo sapiens), Q9UBB5; inhibition, % at 4.4 µM; AID 686964, 2013; MBD2 binding to methylated oligonucleotide; actives 0.31% (n = 370,000); in the data active = inhibition above about 13%
# PRMT1 FP inh: PRMT1 methyltransferase inhibitors, primary screen, biochemical, fluorescence polarization | inhibition, % at 2.79 µM | AID 652257, 2013 | Protein arginine N-methyltransferase 1 (Homo sapiens), Q99873 | recombinant PRMT1, activity-based probe fluorescence polarization | actives 1.3% (n = 370,000);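 active = inhibition above about 21% made by adding two undisclosed values, limit read from the data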
# Target sequence (Q99873 whole entry, looked up): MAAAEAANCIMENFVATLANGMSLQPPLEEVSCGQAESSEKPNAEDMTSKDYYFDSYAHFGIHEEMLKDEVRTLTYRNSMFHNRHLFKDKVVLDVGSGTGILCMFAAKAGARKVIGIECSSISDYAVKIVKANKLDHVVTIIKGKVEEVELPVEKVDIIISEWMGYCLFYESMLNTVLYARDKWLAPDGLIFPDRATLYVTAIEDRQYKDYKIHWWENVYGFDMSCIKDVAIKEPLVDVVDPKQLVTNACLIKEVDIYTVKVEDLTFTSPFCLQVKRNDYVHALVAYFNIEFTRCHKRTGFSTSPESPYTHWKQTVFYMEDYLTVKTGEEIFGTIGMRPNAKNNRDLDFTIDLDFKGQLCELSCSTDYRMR
# PfM18AAP inh: PfM18AAP inhibitors, malaria aminopeptidase, primary screen, biochemical, QFRET, recombinant enzyme. AID 1822, 2009. actives 1.2% (n = 290,000). H-Glu-NHMec fluorogenic cleavage. inhibition, % at 7.35 µM. M18 aspartyl aminopeptidase (Plasmodium falciparum 3D7);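 active = inhibition above the campaign mean inhibition over all tested compounds plus 3 SD, cut at about 28% in these data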;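 note: 0% = plate median of test compound wells and 100% = 2 mM ZnCl2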
# UHRF1 MBD2 ctr: UHRF1 methylated DNA binding inhibitors, primary screen, counter-screen for MBD2 inhibitor project, biochemical, TR-FRET, human UHRF1, single concentration; UHRF1 binding to methylated oligo; E3 ubiquitin-protein ligase UHRF1 (Homo sapiens), Q96T88; actives 0.75% (n = 370,000); inhibition, % at 4.4 µM; in the data active = inhibition above about 21%;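 note: UHRF1 SRA domain binding a hemimethylated CpG hairpin DNA probe; 0% = median of test compound wells and 100% = reference inhibitor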
# PfGluPho inh: PfG6PD enzyme inhibitors, primary screen, biochemical, fluorescence intensity, uHTS; PfGluPho enzyme, NADPH resazurin-diaphorase fluorescence; inhibition, % at 20 µM; actives 0.78% (n = 350,000);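 active = inhibition reaching at least a set limit at 20 µM in the primary screen, cut at about 59% in these data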;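 note: 0% = DMSO wells with substrate and 100% = DMSO wells lacking glucose-6-phosphate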
# An asterisk follows results filed as active; . = no result given. A selection: hits, their analogues and other compounds. The true share with any hit is near 3.3%.
SMILES,MBD2 DNA inh,PRMT1 FP inh,PfM18AAP inh,UHRF1 MBD2 ctr,PfGluPho inh
O=S(=O)(c1ccc2nc(N3CCN(c4ccc(F)cc4)CC3)ccc2c1)N1CCCCC1,12,-1,8,24*,16
CC(=C/C(=O)O)/C=C/c1ccc(Cl)o1,8,10,1,32*,3
NC(=O)c1c(NC(=S)Nc2ccccc2)sc2c1CCCC2,-2,12,26,0,8
O=C(Nc1nc2ncccn2c1-c1ccc(F)c(F)c1)c1ccccc1,-5,1,.,-3,.
COC(=O)c1cnc(N)s1,5,4,.,23*,6
CN1CCN(CCCCOc2ccc(F)cc2)CC1,12,-4,-9,22*,-14
CC(C)=CCOc1ccc2c(C)c(CC(=O)N3C[C@H]4C[C@@H](C3)c3cccc(=O)n3C4)c(=O)oc2c1C,0,-5,7,35*,-6
CCCCOc1ccc(C(=O)NC2CCCCN(Cc3ccccc3C)C2=O)cc1 (stereo not drawn),3,-1,.,-2,.
Cc1ccc(C(=O)CCC(=O)Nc2ccc(C)cn2)cc1,-4,-6,.,29*,1
O=C(Nc1ccc(Cl)cc1Cl)c1cccc(N2C(=O)C=CC2=O)c1,2,88*,.,1,113*
S=C(c1ccccc1)N1CCN(c2ccccc2)CC1,-2,0,.,-1,24
O=C1CCC/C=C\C[C@@H](CC(=O)N(CCO)Cc2ccccc2)C(=O)N[C@H](c2ccccc2)CO1,5,3,.,22*,4
CCC1c2ccc(C)n2CCN1C(=O)Nc1ccccc1C(=O)OC (stereo not drawn),-4,7,5,-4,-5
COC(=O)[C@]12C=CCN1[C@@H](c1ccc(Cl)cc1)c1c(c3ccccc3n1S(=O)(=O)c1ccc(C)cc1)C2,-3,0,.,1,.
CC(C)C(C(=O)O)N1C(=O)/C(=C/C=C/c2ccco2)SC1=S (stereo not drawn),.,.,16,.,32
CON(Cc1ccccc1)S(=O)(=O)c1ccccc1Br,-6,-1,.,1,.
CCOC(=O)c1c(C)[nH]c(C(=O)N(C)CC(=O)Nc2ccc(OC)cc2)c1C,0,0,.,21*,9
O=C(C1CCCO1)N1CCN(S(=O)(=O)c2ccc(F)cc2)CC1 (stereo not drawn),0,24*,.,0,-13
COc1cccc(N(CC(=O)NCCSc2ccc(Cl)cc2)S(C)(=O)=O)c1,10,1,0,27*,-15
COc1cccc(C2C(C(=O)Nc3ccccc3)=C(C)N=c3s/c(=C/c4ccc(OCC(=O)O)cc4)c(=O)n32)c1 (stereo not drawn),-5,30*,7,-5,-20
CCOc1ccccc1NC(=O)CN(c1cc(C)cc(C)c1)S(=O)(=O)c1c(C)noc1C,0,-3,-2,27*,8
CCn1c(C)nc2cc(C(=O)NNC(=O)c3ccc(C)cc3)ccc21,4,-2,.,-2,36
COc1cc2c(C#N)c(N3CCCC3)nc(N)c2c(N)n1,-11,7,5,-17,20
O=c1c2c3nc4ccccc4nc3n(Cc3ccccc3)c2ncn1Cc1ccco1,-7,38*,-17,1,56
CC1(C)C2CCC1(C)C(NC(=O)/C=C/c1ccccc1)C2 (stereo not drawn),-5,-1,1,25*,5
SMILES,MBD2 DNA inh,PRMT1 FP inh,PfM18AAP inh,UHRF1 MBD2 ctr,PfGluPho inh
Cc1ccc(CN2CCC[C@]3(N[C@H](c4ccc(C)cc4)[C@@H]4C(=O)N(Cc5ccccc5)C(=O)[C@@H]43)C2=O)cc1,0,-1,.,22*,15
O=C(O)C(C(=O)/C=C/c1ccco1)=C1SCCS1,-2,19,-29,20,52
COc1cc(C(=O)NC2CCCCN(Cc3cccc(Cl)c3)C2=O)cc(OC)c1OC (stereo not drawn),1,-2,.,-1,.
CCc1cc(-c2nnn(CCC3COCCO3)c2CC)cc(CC)c1-c1cn(Cc2ccc3ccccc3c2)nn1 (stereo not drawn),-1,0,.,65*,16
O=C(O)CCc1ccc(-c2ccccc2)n1CC(=O)O,5,23*,-21,7,-7
CCOC(=O)COc1cnc2ccccc2n1,7,0,4,22*,-5
COc1ccc(C(=O)Cc2ccc3c(c2)OCO3)c(O)c1,2,-3,-3,-1,-5
CN(Cc1ccccc1)C(=O)C1CCC(CNS(=O)(=O)c2cccc3cccnc23)CC1 (stereo not drawn),4,3,3,32*,-2
Nc1nc2c(-c3ccc([N+](=O)[O-])cc3)nnn2c2ccccc12,-4,-1,.,-1,.
Cn1c(SCC(=O)Nc2ccc(S(=O)(=O)Nc3nccs3)cc2)nc2sc3c(c2c1=O)CCCC3,1,5,.,-1,.
O=C(N/N=C\C=C\c1ccc2c(c1)OCO2)c1cccnc1,-4,-2,-8,33*,7
CCN(CC)C(=O)c1sc2nc(-c3cccs3)cc(-c3ccc(Cl)cc3)c2c1N,-5,15,-10,-3,35
CC1(C)Cc2c(c(-c3ccco3)nc3sc4c(NCC5CCCO5)ncnc4c23)CO1 (stereo not drawn),-2,23*,-2,1,51
Nc1ccc(-c2c3ccc(=O)cc-3oc3cc(O)ccc23)cc1C(=O)O,-28,71*,14,-46,17
Cc1ccc(S(=O)(=O)NC2CCCCC2)cc1C(=O)N1CCC(C(N)=O)CC1,0,-4,.,67*,7
CCc1ccc(CNc2ccc3c(c2)ncn3CC)cc1,1,3,7,1,26
CCOC(=O)c1ccccc1OC(=O)CS(=O)c1ccccc1[N+](=O)[O-] (stereo not drawn),-2,1,11,3,-6
N#Cc1c(F)cccc1N1CCOCC1,-2,-1,-4,53*,0
O=C1[C@H]2[C@@H](c3ccccc3)N[C@]3(CCCN(Cc4ccc(F)cc4)C3=O)[C@H]2C(=O)N1Cc1ccccc1,10,1,.,23*,4
Cc1cc2nc(-c3ccco3)c(CC(C)(C)C)n2c(C)c1Br,-3,6,.,10,.
COc1ccc(-c2cc(C(=O)NCC3CCCCC3)[nH]n2)c(C)c1,8,-6,.,21,.
CC1=C(C(=O)OC(C)C)C(c2cccnc2)C2=C(CCCC2=O)N1 (stereo not drawn),-1,-2,-3,91*,-9
CCOC(=O)c1c(-c2ccc(C)o2)csc1NC(=O)CN(C)CC(=O)Nc1ccc(C)cc1,5,22*,-44,-1,24
C=CCN1[C@@H](C)[C@@H](c2ccccc2)Oc2c(Cl)cccc2S1(=O)=O,-4,-4,.,1,.
COc1ccc(-c2[nH]ncc2CN(C)CCN2CCOCC2)cc1F,11,0,2,22*,9
NC(=O)Cn1c(=O)n(Cc2ccco2)c(=O)c2c3c(sc21)CCCCC3,4,21*,-17,21*,27
